The values below come from PubChem BioAssay (NCI).

This is part of a sample that, as a whole, favours compounds with a hit. Of some 83,000 tested, about 20% had one in any assay.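 Testing used 96-well plates and a 48-hour single-concentration exposure. Example: -40 means 40% of the starting cells died.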 A number with no mark means an inactive call. Calls of active or inactive are those of the source. Rule for the calls: active = growth percent below 10; inactive = the rest.

This assay has as its system HL-60(TB) leukemia. In words: NCI-60 one-dose screen, 48 h (100 = growth as untreated, 0 = no growth, -100 = all killed). As to conditions: 10 µM unless noted.
Regarding `O=C(O)COc1ccc(OCC(=O)O)cc1`, the growth is -1.78% (active). The figure for `C#CCOc1cccc(-c2ncc3cc(NC(=O)CCl)ccc3n2)c1` is 14.3%.

As for `COc1ccc(-c2nc(SCC(=O)c3ccc(Br)cc3)[nH]c(=O)c2C#N)cc1`, the growth is 91.5%. The figure for `O=C(Nc1cccc2[nH]c(C(F)(F)F)nc12)c1ccc(-n2cnnn2)cc1` is 1.31% (active); for `CC(=O)O[C@H]1CC[C@]2(C)[C@H]3CC=C4[C@@H]5CC(C)(C)CC[C@]5(C(=O)N5CCN(CCC#N)CC5)CC[C@@]4(C)[C@]3(C)CC[C@H]2C1(C)C` it is 12.9%; for `O=C(Nc1cc(-c2cccnc2)nc(NCCCN2CCOCC2)n1)c1cc(Br)cc(C(F)(F)F)c1` it is 48.5%. On to `CN(C)c1ccc(C2(Cl)c3ccccc3N(C)c3ccccc32)cc1`, for which the growth was 17.5%. As for `O=C(N/N=C/c1c(Cl)cccc1Cl)c1ccccc1Nc1cccc(C(F)(F)F)c1`, the figure is 95.3%; as for `O=C(CSc1ncccc1C(=O)O)Nc1ccc(Oc2ccccc2)cc1`, 87.5%. As for `COc1ccc(-n2[nH]c3c(cnc4ccccc43)c2=O)cc1`, the figure is 97.3%.

With `OCCNCCNC(Cc1ccc(Cl)cc1)c1ccccc1` (stereo not given), the growth is 76.4%. As for `FC(F)(F)c1ccc2nc(-c3nc(-c4ccccc4)n4ccccc34)[nH]c2c1`, the figure is 108%. The figure for `C=CC(=O)Nc1cccc(Oc2nccc(Nc3nnc(-c4ccc(Br)cc4)s3)n2)c1` is 121%; for `COc1ccccc1N1CCN(CCCOc2ccc(OCCCN3CCN(c4ccccc4OC)CC3)c(C(=O)c3cc(OC)c(OC)c(OC)c3)c2)CC1` it is 101%. The figure for `O=C1c2c(c3c4ccccc4[nH]c3c3ccc4ccccc4c23)C(=O)N1CCN1CCNCC1` is 43.6%. For the compound `O=C1/C(=C\c2ccc(F)cc2)CN(C(=O)c2ccccc2F)C/C1=C\c1ccc(F)cc1`, the growth is -4.26% (active). As for `CC1=C2[C@@H](CC1)[C@]1(C)O[C@@](C(C)C)(C[C@H]1OC(=O)[C@H](C)O)[C@H]2OC(=O)/C=C/c1ccccc1`, the figure is 89.1%; as for `COc1ccc(-c2cc(-c3cc(OC)ccc3OC)nc(N)c2C#N)cc1`, 90.4%. The figure for `CC1C(=NC(=O)c2cnccn2)C(C)C(c2ccc(Cl)cc2)NC1c1ccncc1` (stereo not given) is 108%; for `CCN(CC)CCSCCCNc1c2ccc(Cl)cc2nc2ccc(OC)cc12` it is -35.4% (active); for `CCCCCc1c(C)[nH]c(/C=C2\N=C(c3ccc[nH]3)C=C2Oc2ccccc2)c1C` it is -49.6% [100 µM] (active). The figure for `OC(CCN1CCCCC1)(c1ccccc1)c1ccccc1` is 130%; for `N#CSCc1cc(Cl)c(CSC#N)cc1Cl` it is 22.1%; for `CCCCCCCCCCCCOc1ccccc1C=O` it is 89.9%. As to `Cc1c(C)c2c(c(C)c1OC(=O)CCC(=O)[O-])CCC(C)(CCCCCCCCCCC[P+](c1ccccc1)(c1ccccc1)c1ccccc1)O2` (stereo not given), the growth is -35.2% (active). As for `CC(O)C(N)=O` (stereo not given), the figure is 117%.

In the case of `O=Cc1c(OCc2cnnn2CC(=O)Nc2ccc(Cl)cc2)ccc2ccccc12`, the growth was 98.5%.

On to `CN(C)c1ccc(C(=C2C=CC(=[N+](C)C)C=C2)c2ccc(N(C)C)cc2)cc1` (tested in a mixture with another compound), for which the growth is -51.3% (active). As for `COc1cc2c(cc1OC)C(=O)C(CC1CCN(C(=O)Nc3ccc(C)cc3)CC1)C2` (stereo not given), the figure is 125%; as for `COc1cc(NC(=O)c2cc(O)c(C/C=C(\C)CCC=C(C)C)c(O)c2)cc2c1O[C@]1(C)CC[C@@H](O)C(C)(C)[C@H]1C2`, -7.34% (active); as for `O=C(CN1C(=O)NC2NC(=O)NC21)N/N=C/c1cccc([N+](=O)[O-])c1` (stereo not given), 99.1%.

`Cn1c(=O)[nH]c2ccccc2c1=O`: the growth was 111%. Take `COc1cc2cc(Oc3ccc(NC(=O)c4ccccc4)cc3)c(C)nc2cc1OC`: the growth is 100%. As for `COc1ccc2c(c1)CCNC21C(=O)Nc2c(Br)cc(Br)cc21` (stereo not given), the figure is 117%; as for `O=C(CSc1nnc(-c2cc(-c3ccc(Cl)cc3)nc3ccccc23)n1-c1ccccc1)Nc1ccc(Cl)cc1`, 85.8%.

Turning to `O=C1O[C@H]([C@H](O)CO)C(O)=C1O`, the growth is 99.5%. The figure for `CCCc1c(CC)c(=N)c2ccccc2n1C` is 32.7%; for `CCNC(=O)Oc1ccc(/C(=C(\C)c2ccccc2)c2ccc(OCCCN(C)C)cc2)cc1` it is 53.2%; for `N/C(=N\C(N)=N\c1nc2ccccc2s1)c1ccncc1` it is 35.2%. The figure for `CCCCCCCCN(CCCCCCCC)CC(O)c1ccc(Cl)c(C)c1Cl` (stereo not given) is 106%.
